Compounds with a hit are over-represented: about 11% of the library has one in this group of screens.
Pf growth 96h – P. falciparum growth inhibition at 96 hours. P. falciparum luciferase reporter growth, 96 h. actives 6.9% (n = 320,000). AID 504834. Potency, µM (doses to about 28.7 µM), inactives show at the top dose activity change, negative = inhibition, hits mostly inhibitors
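Readout is luminescence from an integrated firefly luciferase in P. falciparum. Red cells, 2% hematocrit and 0.05% parasitemia final, were cultured with compound through two parasite generations (96 hours) at 37 C, 5% CO2.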
Pf growth 48h – inhibits P. falciparum growth in the first generation, 48 h; P. falciparum luciferase growth in erythrocytes, 48 h; Potency, µM (top dose mostly 28.7 µM), without a hit: at the highest dose activity change, negative = inhibition, actives largely listed as inhibitors; actives 5.9% (n = 310,000)
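Luciferase-expressing P. falciparum in infected erythrocytes (2% hematocrit, 0.1% parasitemia final) in RPMI 1640/0.5% Albumax were exposed to compound for 48 hours at 37 C, 5% CO2; growth read as luminescence.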
AMA1 RON2 block – inhibitors of Plasmodium falciparum AMA1-RON2 interaction; AlphaScreen AMA1-biotinylated RON2 peptide binding; Potency, µM (titrated, usually from 58.2 µM), for inactives: top-dose activity change, negative = inhibition, actives largely listed as inhibitors; actives 0.2% (n = 360,000); AID 720542;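 also: 0% = vehicle wells and -100% = peptide control; nearly all actives have a fitted effect of over 45% in size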
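AMA1 (3D7) with his tag at 25 nM final met compounds first, then biotinylated RON2 peptide at 25 nM; detection used donor plus acceptor beads, 10 µg/mL apiece, read by AlphaScreen after 30 min at room temperature.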
HCV inhibitor – HCV inhibition; Potency, µM (series often up to 41.8 µM), for the others: at the highest dose activity change, negative = inhibition, actives largely listed as inhibitors; Huh7.5.1 HCVcc-Cre infection, luciferase reporter, 44 h; actives 3.4% (n = 340,000)
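A cell-based infection assay in which seeded cells (1,000 per well) receive test compound after 4 h, are inoculated with HCVcc-Cre at approximately 0.5 moi, and are incubated 44 h before luminescence detection.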
* marks the source's active call; other numbers are inactive results; ? = inconclusive; nt = no result shown; ! = a repeat was not active; [ ] = remark or other dose. Calls follow the shape of the dose curve; as a rule, active = well fitted curve in the direction sought with a large enough effect; inconclusive = small, poorly fitted or top-dose-only effect, or another doubt; inactive = no such curve, though single readings can be large; an effect the other way counts as inactive or inconclusive. Unless noted, % is scaled to controls: 0 for no effect and ±100 for the full control effect; potency is read from the fitted curve at half-maximal effect.

SMILES | Pf growth 96h | Pf growth 48h | AMA1 RON2 block | HCV inhibitor
CCCCN1C(=O)N(C)C2NC(=O)NC21 (stereo unspecified) | 5.7% | nt | 4.7% | 8.9%
COc1ccc2c(c1)CC/C(=C/c1cc(OC)c(OC)c(OC)c1)C2=O | 14.7µM* | ? | 5.6% | ?
O=C(NCc1ccco1)C(c1ccco1)N(CCc1ccccc1)C(=O)Cn1nnc2ccccc21 (stereo unspecified) | 2.33µM* | ? | -3.6% | -9.9%
Cc1oc(-c2ccc(Cl)cc2)nc1CN1CCC(C(=O)NCc2cccnc2)CC1 | 0.0% | -35.6% | -3.8% | 14.1µM*
CCOC(=O)C1(CCOc2ccccc2)CCN(Cc2ccc(OCCO)cc2)CC1 | ? | ? | -17.1% | ?
CC1CCN(C(=O)c2ncn3c2c(=O)[nH]c2ccc(Br)cc23)CC1 | nt | nt | 0.3% | nt
c1ccc(C[n+]2cccc3c4ccccc4ccc32)cc1 | 11.0% | 0.0738µM* | 10.7% | ?
O=C(NCc1ccccn1)C1CCC(=O)N1C1CCCCC1 (stereo unspecified) | 1.85µM* | nt | 106.4% | ?
CN1/C(=C/c2cccc[n+]2CCO)Sc2ccccc21 | ? | ? | -7.1% | -15.3%
Cc1cccc(NC(=S)NCc2cccn2C)c1 | 11.7µM* | nt | 14.3% | ?
COc1ccc(C2c3c(ncn(CCN4CCOCC4)c3=N)Oc3ccc4ccccc4c32)cc1 (stereo unspecified) | nt | 9.28µM* | -17.3% | ?
CCCCNC(=S)N(C)/N=C/c1sc(N2CCCCC2)nc1-c1cccs1 | 11.7µM* | 10.4µM* | nt | -12.6%
COc1ccc(C(Nc2ccccn2)c2c(NC(=O)c3ccco3)sc(C)c2C)cc1 (stereo unspecified) | ? | 4.65µM* | -25.4% | ?
O=c1c2ccccc2nc(/C=C/c2ccc(O)cc2)n1CCc1ccccc1 | ? | ? | 6.9% | 12.6µM*
COc1cc(C(=O)OCC(=O)N2CCCCC2C)ccc1OCc1c(C)noc1C (stereo unspecified) | ? | 9.28µM* | -3.4% | -14.6%
O=C1NCCOC(=O)[C@@H](Cc2ccc(F)cc2)C/C=C\C[C@@H]1CC(=O)N(CCO)Cc1ccccc1 | nt | nt | 19.1% | ?
CC(=O)N1CCOc2ccc(S(=O)(=O)NCC3CCC(C(=O)Nc4ncccc4C)CC3)cc21 (stereo unspecified) | ? | -3.3% | -4.1% | -0.9%
c1ccc(-c2cc(N3CCOCC3)nc(-c3ccccc3)n2)cc1 | 0.0% | 6.7% | ? | -16.0%
Nc1c(C(=O)NCCN2CCOCC2)c2nc3ccccc3nc2n1-c1ccc2c(c1)OCO2 | 2.94µM* | ? | 6.2% | 2.0%
Cc1cc(NC(=O)CCl)no1 | 60.8% | 2.94µM* | -8.4% | ?
CSc1nc(N(CCO)CCO)c2sc3nc(-c4ccco4)c4c(c3c2n1)CCC4 | -0.2% | ? | 11.2µM* | 6.31µM*
Cc1ccc(-c2noc(CCC(=O)N3CCN(c4cccc(C(F)(F)F)c4)CC3)n2)cc1 | ? | -29.7% | -4.0% | 11.2µM*!
CCO[C@H]1OC(C(=O)N2CCN(Cc3ccc4c(c3)OCO4)CC2)=C[C@@H](C(C)(C)C)[C@@H]1CCCO | ? | 6.57µM* | 28.6% | -11.6%
COc1ccc2c(c1)[nH]c1c(=O)n(CCC3=CCCCC3)cnc12 | nt | 40.2% | 2.9% | 5.0%
Cc1cccc(N2CCN(C(=O)CCC(=O)N3CCOc4ccc(Cl)cc43)CC2C)c1 (stereo unspecified) | 9.28µM* | -6.2% | -29.0% | ?
SMILES | Pf growth 96h | Pf growth 48h | AMA1 RON2 block | HCV inhibitor
Cc1cc(=O)c(C(=O)O)nn1-c1ccccc1C(F)(F)F | 0.0% | 6.5% | -6.2% | -14.1%
Cc1cc(C(=O)CN2C(=O)C(=O)N(Cc3ccccc3)C2=O)c(C)n1Cc1ccccc1 | nt | nt | -2.6%[11.6 µM] | -24.9%
CC(C)CCn1c(SC(C)C(=O)NC2CC2)nc2ccccc2c1=O (stereo unspecified) | ? | ? | 24.6% | ?
CN1CCN(C(=O)/C=C/c2ccc([N+](=O)[O-])o2)CC1 | ? | 11.7µM* | -8.9% | ?
CCOc1cccc2sc(=NC(=O)CCS(=O)(=O)c3ccccc3)n(CC)c12 | ? | ? | 7.0% | 11.2µM*
O=C(CSc1nnc(Cc2cc(=O)[nH]c(=O)[nH]2)n1-c1ccc(F)cc1)N1CCCCC1 | 7.38µM* | nt | 27.1% | -0.6%
CC(=O)N1CC(=O)N=C1SCC(=O)Nc1nc(-c2ccccc2)c(-c2ccccc2)s1 | ? | 14.7µM* | -15.6% | ?
